Our source for the inhibition values is PubChem BioAssay AID652115 (Broad Institute, 2013).

A word on the inhibition: it is the change of the read-out against control, counted positive when it falls.

The structures appear in SMILES notation. Values joined by “and” are separate entries in the source; they are usually repeats but may differ in a detail not shown here. Equal entries are not always repeated. About 3,800 (1.2%) of roughly 330,000 compounds were called active. Cut-off read from the data, not from the text of the source: active = inhibition above about 15%; inconclusive = no clear call, values can overlap the other calls; inactive = below that. The full list was thinned out, with actives kept by preference. Some compounds were tested as several samples or in several runs, with calls that do not always agree.

NAD-dependent protein deacylase sirtuin-5, mitochondrial (Homo sapiens), sequence (Q9NXA8 whole entry, looked up): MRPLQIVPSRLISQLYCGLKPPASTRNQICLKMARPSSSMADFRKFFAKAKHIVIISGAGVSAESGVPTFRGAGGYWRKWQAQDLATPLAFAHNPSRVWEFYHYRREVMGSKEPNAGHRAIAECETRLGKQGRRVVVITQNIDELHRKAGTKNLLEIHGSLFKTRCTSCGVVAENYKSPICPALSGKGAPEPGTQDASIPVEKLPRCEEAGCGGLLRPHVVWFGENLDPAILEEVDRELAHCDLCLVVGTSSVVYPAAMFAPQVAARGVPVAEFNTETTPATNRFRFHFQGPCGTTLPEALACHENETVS

This assay concerns the target NAD-dependent protein deacylase sirtuin-5, mitochondrial (Homo sapiens) (UniProt Q9NXA8). Description: SIRT5 desuccinylase inhibitors, primary screen, biochemical, fluorescence imaging, single point, set 5 (AID 652115). The note with it: Purified SirT5, succinyl-peptide AMC, trypsin-coupled fluorescence; at 15 µM; stronger effect = higher value.
Consider `COc1ccc2c3c(n(C)c2c1)[C@@H](CO)N(Cc1ccncc1)CC31CN(C(=O)C2CCC2)C1`, for which the inhibition is 2.18% (inactive). With `C[C@H](CO)N1C[C@H](C)[C@H](CN(C)Cc2cncnc2)Oc2cc(-c3ccccc3F)ccc2S1(=O)=O`, the inhibition was -2.9% (inactive).

`COc1cccc(S(=O)(=O)N2C[C@@H]3N[C@H](C2)C3c2ccc(-c3cccc(C(=O)N(C)C)c3)cc2)c1` (stereo partly specified): the inhibition is 1.44% (inactive) and 6.3% (inactive). In the case of `COCC#Cc1cnc2c(c1)C(=O)N([C@H](C)CO)C[C@H](C)[C@H](CN(C)C(=O)C1CCOCC1)O2` it was 3.88% (inactive); in that of `COc1cccc(S(=O)(=O)N2CCC3(CC2)CN[C@H](CO)c2c3c3ccc(OC)cc3n2C)c1`, 1.64% (inactive); in that of `CC1=C(C(=O)N(C)C)CC(CC(=O)NCCN2CCOCC2)C(=O)N1Cc1ccccc1` (stereo unspecified), -4.9% (inactive). `O=C(C1CCCCC1)N1C[C@@H]2N[C@H](C1)C2c1ccc(-c2cccc(F)c2)cc1` (stereo partly specified): the inhibition was 1.22% (inactive) and 3.71% (inactive). In the case of `Cc1noc(C)c1NC(=O)N(C)C[C@@H]1Oc2cc(Br)ccc2S(=O)(=O)N([C@@H](C)CO)C[C@H]1C` it was -3.62% (inactive) and 22.1% (active).

Consider `O=C(Cc1ccccc1)N1C[C@H]2[C@@H](c3ccccc31)[C@H](CO)N2C(=O)c1ccc(F)cc1`, for which the inhibition was 0.689% (inactive). In the case of `C[C@H]1CN([C@@H](C)CO)C(=O)Cc2cc(NC(=O)Nc3ccc4c(c3)OCO4)ccc2O[C@H]1CN(C)CC1CC1` it was -1.18% (inactive); in that of `O=C(NC1CCCC1)[C@H]1[C@H](CO)[C@H]2Cn3c(ccc(-c4ccccc4F)c3=O)[C@@H]1N2C(=O)CC1CC1`, -18.6% (inactive); in that of `CCCN1C[C@@H](C)[C@@H](OC)CN(C)C(=O)c2cc(NC(=O)NC3CCCCC3)ccc2OC[C@H]1C`, 0.947% (inactive). In the case of `C[C@H]1CN([C@@H](C)CO)C(=O)c2cc(C#CC3CCCCC3)cnc2O[C@H]1CN(C)S(=O)(=O)c1ccccc1` it was 13.2% (inactive). `COc1ccc(Cn2c(=S)[nH]c3cc(C(=O)N4CCCCC4)ccc3c2=O)cc1`: the inhibition is 16.6% (active). Turning to `CCCC#Cc1ccc2c(c1)O[C@@H](CN(C)S(=O)(=O)c1cccc(OC)c1)[C@H](C)CN([C@@H](C)CO)S2(=O)=O`, the inhibition is 0.047% (inactive). In the case of `C[C@H](CO)N1C[C@H](C)[C@@H](CN(C)S(C)(=O)=O)OCCCC[C@H](C)Oc2ccc(NC(=O)Nc3cccc4ccccc34)cc2C1=O` it was -3.3% (inactive). As for `C[C@H](CO)N1C[C@H](C)[C@@H](CN(C)S(=O)(=O)c2ccccc2F)Oc2ncc(C#Cc3ccccc3F)cc2C1=O`, the inhibition is 2.94% (inactive).

`CC(C)NC(=O)N(C)C[C@@H]1Oc2ccc(NC(=O)C3CC3)cc2C(=O)N([C@@H](C)CO)C[C@H]1C`: the inhibition was 0.185% (inactive). In the case of `Cc1ccc(Cn2cc(CN3CC(N4CCN(C)CC4)CS3(=O)=O)nn2)cc1` (stereo unspecified) it was 3.71% (inactive); in that of `CC(C)(O)C#Cc1ccc(CNC[C@H]2O[C@@H](n3cnc4c(=O)[nH]c(N)nc43)[C@H](O)[C@@H]2O)s1`, -5.95% (inactive); in that of `COc1ccc(S(=O)(=O)Nc2ccc3c(c2)C(=O)N([C@@H](C)CO)C[C@@H](C)[C@H](CN(C)Cc2ccc(C(F)(F)F)cc2)OCCCC[C@@H](C)O3)cc1`, 16.7% (active). Consider `O=C(NCCCc1ccccc1)C1CCC(=O)N(CCc2ccc(Cl)cc2)C1` (stereo unspecified), for which the inhibition was -3.16% (inactive). The same measure for `CCC(=O)N1CC(=O)N2[C@H](CO)[C@@H](c3ccc(-c4ccc(C(=O)N(C)C)cc4)cc3)[C@H]2C1`: -3.02% (inactive); for `CN1[C@@H]2c3ccc(-c4cccc(F)c4)c(=O)n3C[C@@H]2[C@@H](CO)[C@@H]1C(=O)NC1CCC1`: 1.95% (inactive). In the case of `CCc1nnc(NS(=O)(=O)c2ccc(NC(=S)NC(=O)c3cccs3)cc2)s1` it was 19.1% (active); in that of `CO[C@@H]1CN(C)C(=O)c2ccc(NC(=O)Nc3cc(F)ccc3F)cc2OC[C@@H](C)N(C)C[C@@H]1C`, 4.44% (inactive); in that of `COc1ccc(C2C3=C(CCCC3=O)N(CC(=O)O)C3=C2C(=O)CCC3)cc1`, -6.31% (inactive). As to `CN(C)C(=O)c1ccc(-c2ccccc2[C@@H]2[C@@H](C#N)N(C(=O)C3CCCC3)[C@H]2CO)cc1`, the inhibition was -3.26% (inactive).

Take `COc1ccccc1S(=O)(=O)N1C[C@@H]2N[C@H](C1)C2c1ccc(-c2cccc(C)c2)cc1` (stereo partly specified): the inhibition was 1.28% (inactive) and 16.2% (active).

Consider `O=C(Nc1c(C(=O)N2CCCCC2)cnn1-c1ccccc1)c1ccco1`, for which the inhibition is 0.316% (inactive). The same measure for `CN(c1ccccc1)S(=O)(=O)c1ccc2[nH]c(=O)[nH]c2c1`: -0.22% (inactive). The same measure for `Cc1noc(C)c1/C=N/Nc1ccc2ccccc2n1`: -4.8% (inactive); for `COc1ccc(NC(=O)N[C@H]2CC[C@H](CCn3cc(-c4ccccc4F)nn3)O[C@H]2CO)cc1`: -0.072% (inactive). With `O=C(C[C@H]1CC[C@H]2[C@@H](COC[C@H](O)CN2Cc2nccs2)O1)NCc1ccc(Oc2ccccc2)cc1`, the inhibition is -0.449% (inactive). In the case of `CN(C)c1ccc2c(c1)[C@H]1C[C@H](CC(=O)NCc3ccc(Cl)cc3)O[C@H](CO)[C@H]1O2` it was 15.9% (active). In the case of `COc1ccc(Cn2c(=S)[nH]c3cc(C(=O)NCCCN4CCOCC4)ccc3c2=O)cc1` it was -1.07% (inactive); in that of `CO[C@@H]1CN(C)C(=O)c2cc(NC(=O)C3CCC3)ccc2OC[C@H](C)N(Cc2nccs2)C[C@H]1C`, -1.69% (inactive); in that of `C[C@H](CO)N1C[C@H](C)[C@@H](CN(C)C(=O)NC2CCCCC2)Oc2c(NC(=O)Nc3ccc(F)cc3)cccc2C1=O`, 103% (active).

Turning to `COCC#Cc1cnc2c(c1)C(=O)N([C@H](C)CO)C[C@H](C)[C@H](CN(C)C(=O)Nc1ccccc1OC)O2`, the inhibition is 3.78% (inactive). In the case of `CCCNC(=O)N1C[C@H](C)[C@@H](OC)CN(C)C(=O)c2ccc(NS(C)(=O)=O)cc2OC[C@@H]1C` it was -4.54% (inactive); in that of `C[C@@H]1CN([C@H](C)CO)S(=O)(=O)c2ccc(/C=C/c3ccccc3)cc2O[C@@H]1CN(C)Cc1ccccc1`, 23.2% (active); in that of `COc1ccccc1NC(=O)N(C)C[C@H]1Oc2cc(Br)ccc2S(=O)(=O)N([C@H](C)CO)C[C@@H]1C`, -3.29% (inactive) and -0.792% (inactive). For `CC(C)NC(=O)N1[C@@H]2c3ccc(-c4ccc(F)cc4)c(=O)n3C[C@@H]2[C@@H](CO)[C@@H]1C(=O)N1CCOCC1`, the inhibition is -2.98% (inactive). The same measure for `COc1ccc(CN(C)C[C@@H]2OCCCC[C@H](C)Oc3ccc(NS(=O)(=O)c4ccc(F)cc4)cc3C(=O)N([C@H](C)CO)C[C@H]2C)cc1`: -3.51% (inactive). Consider `COCC(=O)N1CC2(C1)[C@H](c1ccc(-c3cccc(F)c3)cc1)[C@@H](CO)N2C(=O)COC`, for which the inhibition is -3.18% (inactive). The same measure for `C[C@@H]1CN([C@H](C)CO)C(=O)c2cccc(NC(=O)c3cnccn3)c2O[C@@H]1CN(C)Cc1ccc(C(=O)Nc2ccccc2N)cc1`: 15.1% (active).
